Assay [1] concerns the target Sphingosine kinase 1 (Homo sapiens) (UniProt Q9NYA1). The settings on record: at 1 µM.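 Further: mean SPHK1 inhibition value reported from the GSK PKIS kinase panel screen.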
Assay [2] concerns the target T1, Sphingosine kinase 2 (Homo sapiens) (UniProt Q9NRA0).
T1 sequence (whole entry): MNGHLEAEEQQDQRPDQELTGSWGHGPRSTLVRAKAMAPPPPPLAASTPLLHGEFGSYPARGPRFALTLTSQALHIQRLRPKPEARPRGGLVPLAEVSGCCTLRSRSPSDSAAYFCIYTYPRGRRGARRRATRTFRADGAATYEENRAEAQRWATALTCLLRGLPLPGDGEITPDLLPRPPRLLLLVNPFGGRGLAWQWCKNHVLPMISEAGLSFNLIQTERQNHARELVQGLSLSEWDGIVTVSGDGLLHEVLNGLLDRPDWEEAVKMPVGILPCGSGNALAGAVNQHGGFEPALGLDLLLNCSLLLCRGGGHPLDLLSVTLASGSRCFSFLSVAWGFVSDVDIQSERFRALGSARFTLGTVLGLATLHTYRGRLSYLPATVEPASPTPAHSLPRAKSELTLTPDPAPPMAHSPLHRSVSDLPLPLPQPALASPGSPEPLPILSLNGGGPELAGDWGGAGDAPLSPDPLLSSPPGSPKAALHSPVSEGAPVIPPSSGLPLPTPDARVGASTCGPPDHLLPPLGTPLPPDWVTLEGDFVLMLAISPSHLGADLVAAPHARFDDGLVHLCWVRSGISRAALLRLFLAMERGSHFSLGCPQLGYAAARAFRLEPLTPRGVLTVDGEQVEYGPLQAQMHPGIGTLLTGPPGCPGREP
The settings on record: at 0.1 µM.

Assay [3] addresses T1, Sphingosine kinase 2 (Homo sapiens). As to conditions: at 1 µM.
For assay [4], the target named is Casein kinase II subunit alpha (Homo sapiens) (UniProt P68400). The settings on record: at 0.1 µM.
For assay [5] the target is unchanged. As to conditions: at 1 µM.
Assay [6] addresses T2, Inhibitor of nuclear factor kappa-B kinase subunit alpha (Homo sapiens) (UniProt O15111).
T2 sequence (whole entry): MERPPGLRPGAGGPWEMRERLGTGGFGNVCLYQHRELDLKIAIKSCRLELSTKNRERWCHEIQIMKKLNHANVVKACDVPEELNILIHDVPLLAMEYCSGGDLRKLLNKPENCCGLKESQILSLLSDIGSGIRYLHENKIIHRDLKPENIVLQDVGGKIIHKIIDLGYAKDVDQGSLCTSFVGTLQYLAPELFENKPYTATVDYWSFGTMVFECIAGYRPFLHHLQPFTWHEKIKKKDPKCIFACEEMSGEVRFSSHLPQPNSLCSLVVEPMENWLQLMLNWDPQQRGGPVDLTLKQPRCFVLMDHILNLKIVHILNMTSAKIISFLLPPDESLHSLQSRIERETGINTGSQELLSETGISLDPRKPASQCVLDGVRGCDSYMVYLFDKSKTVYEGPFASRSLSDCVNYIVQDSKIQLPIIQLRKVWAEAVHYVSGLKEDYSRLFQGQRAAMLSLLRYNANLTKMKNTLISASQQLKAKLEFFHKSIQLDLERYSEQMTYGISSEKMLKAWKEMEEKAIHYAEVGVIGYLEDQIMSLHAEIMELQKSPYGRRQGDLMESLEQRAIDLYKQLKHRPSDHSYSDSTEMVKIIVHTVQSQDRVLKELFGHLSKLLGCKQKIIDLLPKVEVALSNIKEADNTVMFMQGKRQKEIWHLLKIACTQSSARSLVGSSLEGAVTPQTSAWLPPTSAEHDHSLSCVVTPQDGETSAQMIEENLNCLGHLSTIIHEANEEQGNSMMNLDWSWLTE
The settings on record: at 0.1 µM.

The target of assay [7] is T2, Inhibitor of nuclear factor kappa-B kinase subunit alpha (Homo sapiens). As to conditions: at 1 µM.
The target of assay [8] is T3, Inhibitor of nuclear factor kappa-B kinase subunit beta (Homo sapiens) (UniProt O14920).
T3 sequence (whole entry): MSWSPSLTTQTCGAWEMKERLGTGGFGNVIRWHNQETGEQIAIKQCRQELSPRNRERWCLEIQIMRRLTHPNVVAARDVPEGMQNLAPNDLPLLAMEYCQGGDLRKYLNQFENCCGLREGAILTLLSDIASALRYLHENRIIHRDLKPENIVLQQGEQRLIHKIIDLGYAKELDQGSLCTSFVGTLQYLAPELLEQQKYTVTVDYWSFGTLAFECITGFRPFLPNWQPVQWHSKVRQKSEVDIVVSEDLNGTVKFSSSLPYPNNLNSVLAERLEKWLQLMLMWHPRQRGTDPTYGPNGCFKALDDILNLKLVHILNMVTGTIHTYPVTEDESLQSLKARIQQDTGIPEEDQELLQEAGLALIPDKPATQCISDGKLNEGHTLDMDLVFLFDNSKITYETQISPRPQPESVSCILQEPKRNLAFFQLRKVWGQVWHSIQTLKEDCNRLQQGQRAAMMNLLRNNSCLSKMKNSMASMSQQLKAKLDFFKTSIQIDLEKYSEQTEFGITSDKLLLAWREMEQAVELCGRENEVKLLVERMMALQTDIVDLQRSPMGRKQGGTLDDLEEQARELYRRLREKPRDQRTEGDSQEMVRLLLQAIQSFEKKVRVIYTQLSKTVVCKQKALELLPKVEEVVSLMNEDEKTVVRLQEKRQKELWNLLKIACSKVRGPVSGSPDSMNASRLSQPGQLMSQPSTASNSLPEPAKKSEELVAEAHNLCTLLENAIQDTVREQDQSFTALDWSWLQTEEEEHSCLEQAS
As to conditions: at 0.1 µM.

The target in assay [9] is T3, Inhibitor of nuclear factor kappa-B kinase subunit beta (Homo sapiens). The settings on record: at 1 µM.
Assay [10] has as its target T4, Inhibitor of nuclear factor kappa-B kinase subunit epsilon (Homo sapiens) (UniProt Q14164).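 Further: mean inhibition of IKKε reported, from the GSK PKIS dataset.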
T4 sequence (whole entry): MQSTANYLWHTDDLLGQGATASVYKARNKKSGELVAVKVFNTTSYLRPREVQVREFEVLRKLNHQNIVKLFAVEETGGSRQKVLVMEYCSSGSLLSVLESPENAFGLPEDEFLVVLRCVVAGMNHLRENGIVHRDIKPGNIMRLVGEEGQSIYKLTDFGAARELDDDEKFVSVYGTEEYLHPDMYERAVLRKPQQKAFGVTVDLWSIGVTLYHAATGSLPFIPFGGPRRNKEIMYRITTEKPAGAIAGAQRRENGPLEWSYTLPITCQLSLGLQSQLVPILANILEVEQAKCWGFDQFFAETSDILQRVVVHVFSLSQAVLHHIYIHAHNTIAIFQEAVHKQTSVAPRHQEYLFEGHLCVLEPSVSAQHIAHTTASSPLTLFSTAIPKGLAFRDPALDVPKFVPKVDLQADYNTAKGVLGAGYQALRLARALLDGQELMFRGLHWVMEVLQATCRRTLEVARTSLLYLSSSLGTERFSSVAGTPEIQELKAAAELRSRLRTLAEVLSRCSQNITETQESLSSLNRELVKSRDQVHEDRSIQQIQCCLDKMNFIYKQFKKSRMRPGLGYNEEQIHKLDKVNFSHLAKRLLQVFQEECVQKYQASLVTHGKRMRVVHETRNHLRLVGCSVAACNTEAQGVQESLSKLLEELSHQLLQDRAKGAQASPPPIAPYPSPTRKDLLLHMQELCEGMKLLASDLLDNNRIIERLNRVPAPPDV
The settings on record: at 0.1 µM.

Casein kinase II subunit alpha (Homo sapiens), sequence (P68400 whole entry, looked up): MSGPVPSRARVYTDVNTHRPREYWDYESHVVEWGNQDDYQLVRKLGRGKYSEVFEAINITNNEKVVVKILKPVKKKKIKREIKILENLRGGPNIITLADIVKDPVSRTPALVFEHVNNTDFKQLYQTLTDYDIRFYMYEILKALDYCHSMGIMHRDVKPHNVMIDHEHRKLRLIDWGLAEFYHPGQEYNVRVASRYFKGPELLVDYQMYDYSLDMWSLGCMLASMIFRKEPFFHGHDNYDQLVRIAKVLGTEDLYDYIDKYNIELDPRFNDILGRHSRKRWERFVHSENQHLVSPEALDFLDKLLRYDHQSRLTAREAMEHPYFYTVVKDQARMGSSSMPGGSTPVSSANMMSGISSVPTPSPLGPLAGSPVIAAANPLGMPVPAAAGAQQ
Sphingosine kinase 1 (Homo sapiens), sequence (Q9NYA1 whole entry): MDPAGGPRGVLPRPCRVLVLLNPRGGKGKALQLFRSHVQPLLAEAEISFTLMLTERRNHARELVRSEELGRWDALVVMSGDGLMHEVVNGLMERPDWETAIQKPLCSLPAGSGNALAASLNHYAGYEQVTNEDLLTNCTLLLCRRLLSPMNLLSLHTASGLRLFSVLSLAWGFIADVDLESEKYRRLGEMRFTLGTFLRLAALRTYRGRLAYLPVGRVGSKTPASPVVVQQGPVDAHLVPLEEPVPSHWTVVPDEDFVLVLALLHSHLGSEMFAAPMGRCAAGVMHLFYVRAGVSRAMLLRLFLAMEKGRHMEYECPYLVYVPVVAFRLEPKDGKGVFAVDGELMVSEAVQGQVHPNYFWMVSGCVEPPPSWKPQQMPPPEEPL

`CCN(CC)Cc1ccc(Nc2nccc(-c3cnn4ncccc34)n2)cc1`: the inhibition (commonly the change of the read-out against control, counted positive when it falls) in assay [1] was determined as 7.74%; in assay [2] it was 4.29%; in [3], 2.72%; in assay [4], 10.9%; in [5] it was 31.1%; in [6], 3.66%. Also, the inhibition in assay [7] was found to be 34.9%; in assay [8], 7.57%; in assay [9] it was 17.5%; in assay [10] it was 8.95%.
Turning to `Fc1ccc(-c2c(-c3ccncc3)nc3n2CCS3)cc1`, the inhibition is 1.66% in [1]; 0.08% in assay [2]; 0.64% in [3]; 2.23% in assay [4]; 2.3% in assay [5]; 7.58% in assay [6]. In addition, the inhibition amounted to 3.05% in assay [7], 2.88% in assay [8], 3.75% in assay [9] and 4.09% in assay [10].
Turning to `NC(=O)c1cc(-c2ccncc2)cc(-c2ccccc2)c1N`, the inhibition is 1.79% in assay [1]; -0.11% in assay [2]; -1.58% in assay [3]; 2.36% in assay [4]; 2.75% in assay [5]; 9.18% in [8]. Moreover, the figures for the inhibition in [9] and in [10] were 27.5% and 6.3%, respectively.
`NC(=O)c1ccc(Oc2nccc(-c3c(-c4ccc(F)cc4)ncn3C3CCNCC3)n2)cc1`: the inhibition was 2.16% in [1]; 0.71% in assay [2]; 0.08% in assay [3]; 2.95% in assay [4]; 2.91% in assay [5]; 5.54% in assay [6]. The inhibition in [7] was 7.33%; in [8] it was 7.24%; in [9], 6.83%; in assay [10] it was 8.54%.
In the case of `CN(C)c1ccc2c(c1)/C(=C/Nc1ccc(S(N)(=O)=O)cc1)C(=O)N2`, the inhibition in [1] is -2.05%; in assay [2] it was 0.7%; in [3] it was 0.06%; in assay [4], 2.93%; in assay [5], 18%; in [6] it was 1.67%. Moreover, the inhibition worked out at 6.64% in assay [7], 2.49% in assay [8], 1.1% in assay [9] and 4.67% in assay [10].
On to `Cc1ccc(NC(=O)c2ccoc2)cc1-c1ccc(C(=O)NCC2CC2)cc1`, for which the inhibition in [1] is -2.32%; in assay [2] it was 0.42%; in [3], -0.05%; in [4], 2.64%; in [5], 1.38%; in assay [6] it was 0.11%. In addition, the inhibition in assay [7] turned out to be 7.23%; in [8], 3.9%; in assay [9], 3.86%; in assay [10] it was 3.64%.
Take `C[C@@H](Oc1cc(-n2cnc3ccc(OC4CCN(C)CC4)cc32)sc1C(N)=O)c1ccccc1Cl`: the inhibition in assay [1] was -0.63%; in [2], -0.31%; in [3] it was -1.96%; in assay [4], 8.71%; in [5] it was 7.82%; in [6] it was 6.24%. In addition, the inhibition in assay [7] was 7.13%; in assay [8], 7.4%; in assay [9] it was 4.96%; in [10] it was 5.46%.
In the case of `NC(=O)c1cc(-c2ccc(F)cc2)cc(-c2ccncc2)c1N`, the inhibition in [1] was 4.1%; in [2], 1.03%; in assay [3], -1.1%; in [4] it was 3.42%; in assay [5] it was 8.62%; in [10], 6.05%.
For `CCS(=O)(=O)c1ccc(OC)c(Nc2ncc(-c3cccc(-c4ccccc4F)c3)o2)c1`, the inhibition in [1] was 0.74%; in assay [2] it was 0.06%; in [3] it was -2.48%; in [4], 1.79%; in assay [5], 4.95%; in [6], 3.18%. Moreover, the inhibition was 3.18% in assay [7], 0.01% in assay [8], -1.42% in assay [9] and -1.02% in assay [10].

For the origin of these results see ChEMBL document CHEMBL1961873, “Compounds: GSK PKIS; Assays: Nanosyn kinase panel” (2012).
